Test in all cases: log2 fold change, soluble protein after heating vs DMSO (PISA); higher = thermal stabilisation; K562 lysate, 10 uM; active = over 0.2 and 3.5 SD of the protein, either way, in both replicates (recomputed)
Compound in test [1]: Cc1cn(-c2cc(NC(=O)c3ccc(C)c(Nc4nccc(-c5cccnc5)n4)c3)cc(C(F)(F)F)c2)cn1 [nilotinib]
A digest of the protocol: (§1)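 Log-two fold change in thermal stability relative to solvent controls is reported from duplicates. For each sample, crude K562 extract from dounce-homogenised pellets in PBS pH 7.4 with 1 mM MgCl2, at 1 mg/mL protein, was treated with 10 μM compound for 30 min. Aliquots heated for 3 min across 48°C-58°C were pooled, brought to 0.5% NP-40 at 4°C and cleared at 21,000xg for 90 min. The supernatant was quantified by TMTpro 16plex LC-MS/MS with channel sums equalised.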

Compound in test [2]: Cc1nc(Nc2n[nH]c3c2CN(C(=O)N[C@H](CN(C)C)c2ccccc2)C3(C)C)c2sccc2n1
The method in brief: as §1

Compound in test [3]: Cc1nc(Nc2ncc(C(=O)Nc3c(C)cccc3Cl)s2)cc(N2CCN(CCO)CC2)n1 [dasatinib]
The method in brief:
as §1

Compound in test [4]: Cc1ncc(-c2ccnc(Nc3ccc(S(C)(=O)=O)cc3)n2)n1C(C)C
A digest of the protocol:
as §1

Compound in test [5]: Cn1cc(-c2ccc3c(c2)CCN3C(=O)Cc2cccc(C(F)(F)F)c2)c2c(N)ncnc21
The method in brief: as §1

Compound in test [6]: Cn1cc(CNCC2CCN(c3ncc(C(=O)NO)cn3)CC2)c2ccccc21 [quisinostat]
A digest of the protocol:
as §1

Compound in test [7]: Cn1cncc1[C@@](N)(c1ccc(Cl)cc1)c1ccc2c(c1)c(-c1cccc(Cl)c1)cc(=O)n2C [tipifarnib]
The method in brief:
as §1

Compound in test [8]: NC(=O)Nc1cc(-c2cccc(F)c2)sc1C(=O)N[C@H]1CCCNC1
A digest of the protocol: as §1

Compound in test [9]: NC(=O)c1cnc(N[C@@H]2CCCC[C@@H]2N)nc1Nc1cccc(-n2nccn2)c1
The method in brief: as §1

Compound in test [10]: NC1(c2ccc(-c3nc4ccn5c(=O)[nH]nc5c4cc3-c3ccccc3)cc2)CCC1
A digest of the protocol: as §1

About 8,800 targets were measured; listed, in parts, are those with a hit and a random draw of the rest. About 0.5% of all pairs of compound and target were hits. Unmarked numbers belong to inactive results.

Here are results for 13 targets from the supplement of paper PMC10849652.

Chain of UniProt Q9HBH1 (Q9HBH1 whole entry, looked up): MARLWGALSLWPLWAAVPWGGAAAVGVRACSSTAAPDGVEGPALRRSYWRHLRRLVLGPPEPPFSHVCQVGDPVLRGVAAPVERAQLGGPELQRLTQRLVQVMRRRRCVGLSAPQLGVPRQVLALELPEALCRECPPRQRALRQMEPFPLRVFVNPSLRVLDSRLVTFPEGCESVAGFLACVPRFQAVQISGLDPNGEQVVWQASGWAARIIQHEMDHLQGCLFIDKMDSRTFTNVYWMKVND
Chain of UniProt P13667 (P13667 whole entry, looked up): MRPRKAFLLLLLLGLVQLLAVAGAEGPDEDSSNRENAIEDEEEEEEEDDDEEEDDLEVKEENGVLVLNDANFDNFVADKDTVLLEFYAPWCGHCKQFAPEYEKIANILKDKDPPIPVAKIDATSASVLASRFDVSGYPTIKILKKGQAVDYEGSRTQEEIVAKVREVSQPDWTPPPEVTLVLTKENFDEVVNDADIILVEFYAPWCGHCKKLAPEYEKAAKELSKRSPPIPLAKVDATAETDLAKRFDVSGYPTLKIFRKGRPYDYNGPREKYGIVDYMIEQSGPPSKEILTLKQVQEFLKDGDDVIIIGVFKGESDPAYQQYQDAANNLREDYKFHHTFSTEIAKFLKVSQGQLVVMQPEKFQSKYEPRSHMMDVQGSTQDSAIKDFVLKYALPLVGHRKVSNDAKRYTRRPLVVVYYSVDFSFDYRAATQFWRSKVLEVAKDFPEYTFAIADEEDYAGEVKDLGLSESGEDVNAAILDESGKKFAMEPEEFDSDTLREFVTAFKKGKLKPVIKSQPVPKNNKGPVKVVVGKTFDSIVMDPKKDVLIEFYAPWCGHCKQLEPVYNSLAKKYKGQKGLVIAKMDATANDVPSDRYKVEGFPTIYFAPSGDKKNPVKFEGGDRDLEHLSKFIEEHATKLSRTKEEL
Chain of UniProt Q13356 (Q13356 whole entry, looked up): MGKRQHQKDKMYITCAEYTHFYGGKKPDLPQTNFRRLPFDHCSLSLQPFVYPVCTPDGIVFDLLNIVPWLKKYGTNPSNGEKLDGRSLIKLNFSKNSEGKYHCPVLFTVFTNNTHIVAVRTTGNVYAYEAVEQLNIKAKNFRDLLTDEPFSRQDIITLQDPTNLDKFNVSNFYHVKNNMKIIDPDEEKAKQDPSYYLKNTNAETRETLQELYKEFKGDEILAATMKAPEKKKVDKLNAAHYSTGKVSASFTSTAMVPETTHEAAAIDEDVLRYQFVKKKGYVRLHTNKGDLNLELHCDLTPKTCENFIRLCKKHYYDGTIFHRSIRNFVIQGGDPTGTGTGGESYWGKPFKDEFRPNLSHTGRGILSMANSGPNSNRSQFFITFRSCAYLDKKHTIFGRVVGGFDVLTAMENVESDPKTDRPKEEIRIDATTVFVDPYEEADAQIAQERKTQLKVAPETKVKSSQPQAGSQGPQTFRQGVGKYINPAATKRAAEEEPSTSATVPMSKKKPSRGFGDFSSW
Chain of UniProt Q16512 (Q16512 whole entry, looked up): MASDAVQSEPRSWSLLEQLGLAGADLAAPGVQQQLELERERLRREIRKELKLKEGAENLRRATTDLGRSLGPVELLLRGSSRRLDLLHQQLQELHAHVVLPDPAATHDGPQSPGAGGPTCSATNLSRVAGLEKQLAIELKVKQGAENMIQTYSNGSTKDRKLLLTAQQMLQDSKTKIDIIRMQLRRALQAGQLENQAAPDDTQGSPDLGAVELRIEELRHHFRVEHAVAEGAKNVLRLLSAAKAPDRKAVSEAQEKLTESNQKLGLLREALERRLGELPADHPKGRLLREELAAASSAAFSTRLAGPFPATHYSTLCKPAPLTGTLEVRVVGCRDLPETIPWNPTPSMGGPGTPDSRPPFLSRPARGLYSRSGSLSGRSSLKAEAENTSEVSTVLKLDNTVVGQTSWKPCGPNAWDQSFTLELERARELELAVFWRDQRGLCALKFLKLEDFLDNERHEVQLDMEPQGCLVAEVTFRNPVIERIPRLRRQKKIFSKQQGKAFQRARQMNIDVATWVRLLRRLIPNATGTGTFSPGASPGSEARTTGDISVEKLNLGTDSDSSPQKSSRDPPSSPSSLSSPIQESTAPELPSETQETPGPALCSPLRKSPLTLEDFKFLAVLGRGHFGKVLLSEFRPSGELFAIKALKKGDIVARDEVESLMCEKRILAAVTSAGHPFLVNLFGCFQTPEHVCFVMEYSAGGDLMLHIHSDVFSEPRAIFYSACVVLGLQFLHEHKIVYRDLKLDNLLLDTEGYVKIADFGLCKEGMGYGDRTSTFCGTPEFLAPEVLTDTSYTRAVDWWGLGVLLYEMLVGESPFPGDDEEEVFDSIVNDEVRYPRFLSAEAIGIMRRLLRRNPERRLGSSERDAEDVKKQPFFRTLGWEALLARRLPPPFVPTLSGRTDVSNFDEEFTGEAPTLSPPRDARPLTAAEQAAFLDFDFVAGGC
Chain of UniProt P54278 (P54278 whole entry, looked up): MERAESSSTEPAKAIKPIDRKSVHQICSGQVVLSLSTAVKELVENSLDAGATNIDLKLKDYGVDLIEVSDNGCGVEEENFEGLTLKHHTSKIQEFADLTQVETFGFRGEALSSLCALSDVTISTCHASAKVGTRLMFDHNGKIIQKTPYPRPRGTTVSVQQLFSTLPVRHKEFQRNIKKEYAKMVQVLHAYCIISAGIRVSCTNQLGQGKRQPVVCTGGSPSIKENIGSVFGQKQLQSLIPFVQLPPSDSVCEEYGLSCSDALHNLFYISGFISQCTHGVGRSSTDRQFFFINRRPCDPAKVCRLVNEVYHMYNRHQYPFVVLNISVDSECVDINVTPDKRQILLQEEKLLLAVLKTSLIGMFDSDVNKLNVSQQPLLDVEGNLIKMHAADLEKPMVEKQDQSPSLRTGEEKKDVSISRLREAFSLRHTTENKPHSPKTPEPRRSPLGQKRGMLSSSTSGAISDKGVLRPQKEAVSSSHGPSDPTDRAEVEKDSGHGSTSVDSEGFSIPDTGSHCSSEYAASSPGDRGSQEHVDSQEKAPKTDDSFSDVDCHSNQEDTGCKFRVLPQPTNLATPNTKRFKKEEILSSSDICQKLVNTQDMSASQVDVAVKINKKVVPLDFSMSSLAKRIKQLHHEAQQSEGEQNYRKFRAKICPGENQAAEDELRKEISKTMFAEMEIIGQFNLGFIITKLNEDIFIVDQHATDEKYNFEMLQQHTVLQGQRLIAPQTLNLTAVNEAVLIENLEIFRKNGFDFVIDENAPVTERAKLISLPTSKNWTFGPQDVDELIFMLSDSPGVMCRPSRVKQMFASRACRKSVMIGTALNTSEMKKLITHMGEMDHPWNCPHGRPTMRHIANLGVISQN
Chain of UniProt P57721 (P57721 whole entry, looked up): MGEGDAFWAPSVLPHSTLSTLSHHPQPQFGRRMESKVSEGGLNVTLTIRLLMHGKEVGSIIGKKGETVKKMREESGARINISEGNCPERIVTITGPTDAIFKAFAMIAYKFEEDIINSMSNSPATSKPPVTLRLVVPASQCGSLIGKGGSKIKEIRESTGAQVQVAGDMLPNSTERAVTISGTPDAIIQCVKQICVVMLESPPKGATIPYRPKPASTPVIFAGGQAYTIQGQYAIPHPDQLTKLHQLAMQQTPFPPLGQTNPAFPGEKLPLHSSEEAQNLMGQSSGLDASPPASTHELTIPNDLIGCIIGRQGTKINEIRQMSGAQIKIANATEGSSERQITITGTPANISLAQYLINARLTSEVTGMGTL
Chain of UniProt Q15366 (Q15366 whole entry, looked up): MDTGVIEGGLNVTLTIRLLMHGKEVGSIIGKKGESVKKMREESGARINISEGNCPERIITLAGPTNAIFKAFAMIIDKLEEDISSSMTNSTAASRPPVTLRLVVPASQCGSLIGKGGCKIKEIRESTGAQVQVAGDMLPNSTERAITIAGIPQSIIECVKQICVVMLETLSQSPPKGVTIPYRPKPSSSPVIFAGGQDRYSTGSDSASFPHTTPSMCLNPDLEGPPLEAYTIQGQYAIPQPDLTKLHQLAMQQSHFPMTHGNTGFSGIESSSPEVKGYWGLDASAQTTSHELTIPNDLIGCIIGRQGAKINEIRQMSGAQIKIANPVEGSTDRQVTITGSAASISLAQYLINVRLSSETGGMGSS
Chain of UniProt P53609 (P53609 whole entry, looked up): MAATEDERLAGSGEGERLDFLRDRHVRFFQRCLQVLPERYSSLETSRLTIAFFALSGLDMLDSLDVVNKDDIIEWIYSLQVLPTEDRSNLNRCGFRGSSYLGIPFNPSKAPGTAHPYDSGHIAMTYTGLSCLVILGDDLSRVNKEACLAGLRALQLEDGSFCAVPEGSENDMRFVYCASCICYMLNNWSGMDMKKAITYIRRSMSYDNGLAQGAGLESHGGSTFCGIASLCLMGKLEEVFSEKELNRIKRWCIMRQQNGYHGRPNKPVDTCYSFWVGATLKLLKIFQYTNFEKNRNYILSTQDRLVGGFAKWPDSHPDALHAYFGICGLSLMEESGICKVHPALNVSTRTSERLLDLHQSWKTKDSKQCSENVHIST
Chain of UniProt O15530 (O15530 whole entry, looked up): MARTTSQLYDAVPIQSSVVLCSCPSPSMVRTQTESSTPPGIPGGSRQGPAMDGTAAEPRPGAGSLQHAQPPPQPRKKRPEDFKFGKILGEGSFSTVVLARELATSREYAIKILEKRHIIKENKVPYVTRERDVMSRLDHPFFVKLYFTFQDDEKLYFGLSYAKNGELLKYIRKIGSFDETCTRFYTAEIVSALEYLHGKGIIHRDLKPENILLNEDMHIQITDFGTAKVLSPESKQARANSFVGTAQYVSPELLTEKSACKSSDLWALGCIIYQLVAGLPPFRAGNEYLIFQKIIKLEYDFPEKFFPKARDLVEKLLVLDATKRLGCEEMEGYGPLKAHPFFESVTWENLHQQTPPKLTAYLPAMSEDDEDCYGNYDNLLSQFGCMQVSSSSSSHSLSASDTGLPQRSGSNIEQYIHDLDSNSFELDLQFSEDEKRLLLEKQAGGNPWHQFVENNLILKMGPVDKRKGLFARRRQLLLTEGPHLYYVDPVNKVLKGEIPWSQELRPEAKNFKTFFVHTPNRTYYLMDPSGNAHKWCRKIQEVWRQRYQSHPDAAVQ

In the case of PDPK1 (UniProt O15530), the log2 fold change in [1] was -0.093; in [2], 0.314; in test [3], -0.014; in [4], -0.093; in [5] it was 0; in test [6], -0.094. The log2 fold change is -0.011 in test [7], 0.619 (active) in [8], 0.019 in test [9] and -0.059 in test [10].
In the case of PDF (UniProt Q9HBH1), the log2 fold change in test [1] is 0.014; in test [2], 0.002; in test [3], -0.037; in test [4] it was 0.02; in test [5] it was 0.067; in test [6], -0.064. In addition, the log2 fold change in [7] was -0.012; in [8], 0.022; in test [9], -0.034; in test [10] it was 0.056.
For PPIL2 (UniProt Q13356), the log2 fold change was -0.032 in test [1]; 0.014 in [2]; 0.064 in test [3]; 0.008 in test [4]; -0.004 in test [5]; -0.063 in test [6]. Besides, the log2 fold change in test [7] was -0.038; in [8], 0.018; in test [9] it was -0.063; in [10], 0.011.
Turning to PUM1 isoform 3 (UniProt Q14671), the log2 fold change is -0.072 in [1]; -0.012 in test [2]; -0.027 in test [3]; 0.03 in test [4]; 0.016 in test [5]; 0.01 in test [6]. Also, the log2 fold change is -0.057 in test [7], 0.004 in test [8], -0.021 in [9] and 0.028 in test [10].
For the target PMS2 (UniProt P54278), the log2 fold change in test [1] was -0.024; in test [2], -0.021; in test [3] it was -0.1; in test [4] it was 0.039; in test [5], 0.047; in test [6] it was -0.011. Besides, the log2 fold change in test [7] is -0.078; in test [8], 0.043; in test [9], 0; in test [10], -0.006.
As to PKN1 isoform 2 (UniProt Q16512), the log2 fold change in test [1] is -0.014; in test [2], -0.098; in [3], -0.14; in [4], -0.002; in test [5], 0; in test [6], 0.102. For the same target, the log2 fold change in test [7] was 0.009; in [8] it was -0.128; in test [9] it was -0.054; in test [10], -0.004.
For PPIL3 (UniProt Q9H2H8), the log2 fold change in test [1] is 0.121; in test [2], 0.023; in test [3], -0.049; in test [4], 0.176; in test [5], -0.032; in test [6], 0.017. In addition, the log2 fold change in test [7] was -0.028; in test [8] it was -0.025; in test [9] it was -0.054; in [10], -0.051.
Take PDIA4 (UniProt P13667): the log2 fold change in test [1] was 0.008; in test [2], -0.006; in [3], 0.006; in test [4], 0.014; in [5], 0.004; in test [6], 0.154. The log2 fold change was 0.029 in [7], -0.004 in [8], -0.02 in test [9] and 0.008 in test [10].
Regarding PIKFYVE (UniProt Q9Y2I7), the log2 fold change in test [1] was 0.017; in test [2], -0.017; in [3], -0.022; in test [4], -0.015; in [5], 0.009; in test [6], -0.014. The log2 fold change in [7] was -0.035; in [8], 0.007; in test [9], 0.027; in test [10], -0.005.
For PRMT7 (UniProt Q9NVM4), the log2 fold change in [1] was 0.039; in test [2], -0.01; in test [3], 0.032; in test [4], -0.029; in [5], -0.032; in [6], -0.041. The log2 fold change was -0.011 in test [7], 0.023 in test [8], 0.028 in test [9] and 0.025 in [10].
Take PCBP3 (UniProt P57721): the log2 fold change was 0.015 in test [1]; -0.022 in test [2]; -0.005 in test [3]; 0.018 in [4]; -0.025 in [5]; -0.004 in test [6]. Further, the log2 fold change in test [7] was 0; in test [8], -0.023; in test [9], -0.014; in test [10], 0.012.
Turning to PCBP2 isoform 8 (UniProt Q15366), the log2 fold change in test [1] was 0.059; in test [2] it was 0.069; in [3], -0.057; in test [4] it was 0.04; in test [5], 0.003; in [6], 0.133. Also, the log2 fold change is 0.015 in test [7], 0.055 in [8], -0.091 in test [9] and -0.049 in test [10].
As to PGGT1B (UniProt P53609), the log2 fold change was 0.01 in test [1]; -0.005 in test [2]; 0.005 in test [3]; -0.03 in test [4]; 0.048 in test [5]; 0.066 in test [6]. Also, the log2 fold change was 0.208 in [7], 0.018 in test [8], -0.037 in test [9] and 0.047 in test [10].
